Consider five molecules from PubChem BioAssay (EPA / NIEHS).

Inconclusive results are not listed. Activity calls are given as the source filed them. How the source made its calls, unless noted: active means hit-call score of the fitted dose curve at least 0.9, where 1 is the maximum; inconclusive means response in the unintended direction; inactive means score below 0.9.

Experiment [1] is described as follows: ATG_GLI_CIS: Attagene CIS-FACTORIAL HepG2 Assay for human Zinc Finger Protein GLI1 (AID 2282945; active means hit-call score of the fitted dose curve at least 0.9, where 1 is the maximum; inactive means score below 0.9). The following applies: HepG2, Attagene cis-factorial reporter mRNA, GLI element; actives raise or lower the signal. The gist of the method: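 Bidirectional curve fits relative to DMSO, using reporter mRNA levels from RT-PCR plus capillary electrophoresis. Cells were HepG2 transiently carrying cis-regulated reporter constructs, harvested 24 h after dosing.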

Experiment [2] can be described thus: ATG_GRE_CIS: Attagene CIS-FACTORIAL HepG2 Assay for human Glucocorticoid Response Elements (GRE) (AID 2282947; active means hit-call score of the fitted dose curve at least 0.9, where 1 is the maximum; inactive means score below 0.9). Particulars: HepG2 GRE cis-reporter, Attagene multiplex mRNA; actives raise or lower the signal. The essentials:
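Multiplexed cis-reporter mRNA induction, HepG2, 24 h post-dose. RT-PCR, FAM-labelled, HpaI-digested amplicons by CE. Bidirectional fit vs DMSO.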

Experiment [3] is described as follows: ATG_SREBP_CIS: Attagene CIS-FACTORIAL HepG2 Assay for human Sterol Regulatory Element Binding (SREBP) (AID 2282962; active means hit-call score of the fitted dose curve at least 0.9, where 1 is the maximum; inactive means score below 0.9). Particulars: HepG2 Attagene cis-factorial SREBP reporter, mRNA; actives raise or lower the signal. The gist of the method:
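Endogenous factor activity is measured in HepG2 through multiplexed reporter units under cis-element control. Following a 24 h incubation, reporter transcripts are reverse-transcribed, PCR-amplified and sized by capillary electrophoresis; activity is fitted in both directions relative to DMSO.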

In experiment [4] the target is Signal transducer and activator of transcription 3 (Homo sapiens) (UniProt P40763). Briefly: ATG_STAT3_CIS: Attagene CIS-FACTORIAL HepG2 Assay for human Signal Transducer and Activator of Transcription 3 (STAT3) (AID 2282963; active means hit-call score of the fitted dose curve at least 0.9, where 1 is the maximum; inactive means score below 0.9). The following applies: HepG2, Attagene cis-factorial STAT3 reporter transcription; actives raise or lower the signal. The essentials:
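Cis-factorial format: endogenous transcription factors in HepG2 drive transfected reporter units. After 24 h treatment, reporter RNA was reverse-transcribed, amplified, FAM-labelled and HpaI-digested before CE analysis; activity scored in both directions against DMSO.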

Experiment [5] can be described thus: ATG_M_06_TRANS: Attagene TRANS-FACTORIAL HepG2 Assay for M06 Transcription Factor (Internal Marker) (AID 2282983). Particulars: HepG2 Attagene TRANS M06 internal marker reporter. The essentials:
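Human liver HepG2 cells bearing transiently transfected chimeric NR-GAL4 reporter units were treated with chemicals for 24 h. Total RNA was reverse-transcribed, reporter sequences amplified and labelled, then quantified by capillary electrophoresis. Activity was fitted upward relative to DMSO.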

The nature of experiment [6]: ATG_Oct_MLP_CIS: Attagene CIS-FACTORIAL HepG2 Assay for human Octamer-Binding Transcription Factor (Oct) (AID 2282993; active means hit-call score of the fitted dose curve at least 0.9, where 1 is the maximum; inactive means score below 0.9). The following applies: HepG2 Attagene cis-factorial Oct reporter, mRNA; actives raise or lower the signal. The essentials: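 Cells of the HepG2 line express promoter-controlled reporter sequences whose mRNA levels, after 24 h treatment, are measured by RT-PCR and capillary electrophoresis. Increases and decreases are scored relative to DMSO.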

The target in experiment [7] is human Peroxisome Proliferator-activated Receptor alpha (PPARa), PPARA (gene 5465) (UniProt Q07869). Description: ATG_PPARa_TRANS: Attagene TRANS-FACTORIAL HepG2 Assay for human Peroxisome Proliferator-activated Receptor alpha (PPARa) (AID 2283001). The essentials:
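Transfected HepG2 cells treated with test chemical for 24 h. RNA isolated, reverse-transcribed with oligo(dT), PCR-amplified, FAM-labelled and HpaI-digested. Fragments sized by capillary electrophoresis; gain-of-signal fit relative to DMSO.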

Experiment [8] has as its target human Retinoid X Receptor beta (RXRb), RXRB (gene 6257) (UniProt P28702). Description: ATG_RXRb_TRANS: Attagene TRANS-FACTORIAL HepG2 Assay for human Retinoid X Receptor beta (RXRb) (AID 2283013). The essentials:
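Read-out: reporter mRNA induction via RT-PCR plus capillary electrophoresis fluorescence, analysed as signal increase relative to DMSO. Cells were human HepG2, transiently transfected with GAL4-UAS reporter constructs and chimeric receptor-Gal4 fusions, dosed for 24 h.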

The nature of experiment [9]: TOX21_p53_BLA_p2_viability: Viability Assessment in the Tox21 HCT-116 p53 Agonism Beta-lactamase Assay, Phase 2 (AID 2283591).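 Further: compound exposure lasted 16 h at 37 °C; actives lower the ATP signal meaning cytotoxicity.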 The essentials:
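Cytotoxicity readout: CellTiter-Glo ATP luminescence, 30 min at room temperature, after the beta-lactamase read. Cells were HCT116 exposed 16 h at 37C to compounds pin-transferred at 217-fold dilution from DMSO stocks.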

Experiment [10] in a line: TOX21_p53_BLA_p3_viability: Viability Assessment in the Tox21 HCT-116 p53 Agonism Beta-lactamase Assay, Phase 3 (AID 2283593).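 Further: cells exposed to compound for 16 h before reading.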 The gist of the method: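 Cellular ATP was quantified by CellTiter-Glo luminescence, read after 30 min at room temperature. Beforehand, HCT116 cells (4000/well) received compound 5 h post-seeding, 217-fold diluted from DMSO, then incubated 16 h at 37C.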

Experiment [11] deals with Cellular tumor antigen p53 (Homo sapiens) (UniProt P04637). Briefly: TOX21_p53_BLA_p3_ratio: Tox21 HCT-116 p53 Agonism Beta-lactamase Assay, Ratio, Phase 3 (AID 2283596). The gist of the method: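 Cells were seeded at 4000/well, rested 5 h at 37C, then dosed with DMSO compound solutions (217-fold dilution) for 16 h. CCF4-AM substrate was loaded for 2 h at room temperature, and the 460/530 nm emission ratio was fitted for gain of signal versus DMSO.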
Sequence of Cellular tumor antigen p53 (Homo sapiens) (P04637 whole entry, looked up): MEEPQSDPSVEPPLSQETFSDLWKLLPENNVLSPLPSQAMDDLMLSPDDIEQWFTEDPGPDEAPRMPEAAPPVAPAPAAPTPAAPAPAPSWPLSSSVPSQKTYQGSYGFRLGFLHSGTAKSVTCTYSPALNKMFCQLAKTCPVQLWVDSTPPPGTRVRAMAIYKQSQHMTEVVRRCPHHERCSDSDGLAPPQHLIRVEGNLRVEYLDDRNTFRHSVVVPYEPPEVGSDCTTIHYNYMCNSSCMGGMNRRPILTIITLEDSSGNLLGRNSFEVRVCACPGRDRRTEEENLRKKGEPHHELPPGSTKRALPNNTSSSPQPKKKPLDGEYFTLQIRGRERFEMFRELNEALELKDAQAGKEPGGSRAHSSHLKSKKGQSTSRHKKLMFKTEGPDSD

Experiment [12] shares this target. Description: TOX21_p53_BLA_p5_ratio: Tox21 HCT-116 p53 Agonism Beta-lactamase Assay, Ratio, Phase 5 (AID 2283599). The essentials:
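Beta-lactamase reporter ratio (blue 460 nm over green 530 nm, 405 nm excitation) after 2 h CCF4-AM loading, in HCT-116 cells exposed 16 h at 37 C to compounds pinned at 217-fold dilution. Increases relative to DMSO baseline scored.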

Experiment [13] can be described thus: TOX21_p53_BLA_p5_viability: Viability Assessment in the Tox21 HCT-116 p53 Agonism Beta-lactamase Assay, Phase 5 (AID 2283600). The essentials: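 Viability is taken from cellular ATP content, measured by luciferase luminescence in the same wells after the beta-lactamase ratio read. Cells are seeded at 4000 per well and exposed to DMSO-dissolved compounds, diluted 217-fold, for 16 h.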

Experiment [14] addresses Cellular tumor antigen p53 (Homo sapiens) (UniProt P04637). Description: TOX21_p53_BLA_p4_ratio: Tox21 HCT-116 p53 Agonism Beta-lactamase Assay, Ratio, Phase 4 (AID 2283601). The gist of the method: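 Signal is the blue/green (460nm/530nm) ratio of cleaved versus uncleaved CCF4-AM substrate, read after 2 h substrate loading. Cells were HCT116 carrying the p53-responsive beta-lactamase reporter, dosed 16 h at 37C, 5% CO2; CellTiter-Glo measured in parallel.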

For experiment [15], the target named is Hepatocyte nuclear factor 6 (Homo sapiens) (UniProt Q9UBC0). Briefly: ATG_HNF6_CIS: Attagene CIS-FACTORIAL HepG2 Assay for human Hepatocyte Nuclear Factor 6 (HNF6) (AID 2282952; active means hit-call score of the fitted dose curve at least 0.9, where 1 is the maximum; inactive means score below 0.9). The following applies: HepG2 Attagene cis-factorial HNF6 reporter transcription; actives raise or lower the signal. The gist of the method: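 Endogenous transcription factor activity in human HepG2 liver cells was captured through cis-regulated reporter constructs. After 24 h treatment, reporter mRNA was measured by RT-PCR with capillary electrophoresis, and activity was fitted in both directions relative to DMSO.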
Sequence of Hepatocyte nuclear factor 6 (Homo sapiens) (Q9UBC0 whole entry, looked up): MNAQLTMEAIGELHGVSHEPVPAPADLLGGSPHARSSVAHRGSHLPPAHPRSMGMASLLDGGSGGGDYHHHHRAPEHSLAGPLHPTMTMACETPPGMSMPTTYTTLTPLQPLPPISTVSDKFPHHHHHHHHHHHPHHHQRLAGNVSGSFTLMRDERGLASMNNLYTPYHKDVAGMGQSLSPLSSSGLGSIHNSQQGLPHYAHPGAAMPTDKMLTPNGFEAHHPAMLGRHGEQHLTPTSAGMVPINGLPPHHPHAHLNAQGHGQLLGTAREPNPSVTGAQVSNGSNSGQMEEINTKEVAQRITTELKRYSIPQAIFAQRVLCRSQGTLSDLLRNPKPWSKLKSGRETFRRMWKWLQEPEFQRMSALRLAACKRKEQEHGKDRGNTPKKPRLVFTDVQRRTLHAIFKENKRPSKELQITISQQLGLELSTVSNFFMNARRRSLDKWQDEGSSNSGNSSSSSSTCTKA

Experiment [16] is described as follows: ATG_PBREM_CIS: Attagene CIS-FACTORIAL HepG2 Assay for human Phenobarbital-responsive Enhancer Module (PBREM) (AID 2282955; active means hit-call score of the fitted dose curve at least 0.9, where 1 is the maximum; inactive means score below 0.9). The following applies: HepG2 PBREM cis-reporter, Attagene multiplexed transcription; actives raise or lower the signal. The essentials: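 Measures endogenous factor action on a phenobarbital-responsive enhancer module. HepG2 transiently carrying cis reporters, 24 h treatment, mRNA read-out by RT-PCR plus capillary electrophoresis.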

Experiment [17] deals with Hepatocyte nuclear factor 4-alpha (Homo sapiens) (UniProt P41235). Description: ATG_HNF4a_TRANS: Attagene TRANS-FACTORIAL HepG2 Assay for human Hepatocyte Nuclear Factor 4 alpha (HNF4a) (AID 2282982). The following applies: HepG2 HNF4a transactivation reporter, mRNA readout. The essentials:
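Multiplexed reporter assay: transfected HepG2, 24 h exposure, total RNA → oligo(dT) RT → PCR → 6-FAM extension → HpaI digest → CE fluorescence. DMSO = negative control.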

The nature of experiment [18]: ATG_NRF2_ARE_CIS: Attagene CIS-FACTORIAL HepG2 Assay for human Nuclear Factor Erythroid 2 Related Factor 2 (NFR2) response to Antioxidant Response Elements (ARE) (AID 2282992; active means hit-call score of the fitted dose curve at least 0.9, where 1 is the maximum; inactive means score below 0.9). The following applies: HepG2 Attagene ARE/NRF2 reporter, transcription factor activity; actives raise or lower the signal. The essentials: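 Endogenous transcription factor activity in human liver HepG2 cells is tracked via a cis-element-driven reporter within a multiplexed set. mRNA induction is read by RT-PCR and capillary electrophoresis after 24 h, with DMSO as baseline.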

Experiment [19] deals with Heat shock factor protein 1 (Homo sapiens) (UniProt Q00613). Briefly: ATG_HSE_CIS: Attagene CIS-FACTORIAL HepG2 Assay for human Heat Shock Transcription Factor 1 (HSE) (AID 2282953; active means hit-call score of the fitted dose curve at least 0.9, where 1 is the maximum; inactive means score below 0.9). Particulars: HepG2 HSE cis-reporter, Attagene RNA transcription; actives raise or lower the signal. The gist of the method: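 After a 24 h incubation with test chemical, transfected HepG2 cells were harvested for RNA; reporter transcripts were measured by RT-PCR and capillary electrophoresis. Values reflect gain or loss of signal relative to DMSO.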
Sequence of Heat shock factor protein 1 (Homo sapiens) (Q00613 whole entry, looked up): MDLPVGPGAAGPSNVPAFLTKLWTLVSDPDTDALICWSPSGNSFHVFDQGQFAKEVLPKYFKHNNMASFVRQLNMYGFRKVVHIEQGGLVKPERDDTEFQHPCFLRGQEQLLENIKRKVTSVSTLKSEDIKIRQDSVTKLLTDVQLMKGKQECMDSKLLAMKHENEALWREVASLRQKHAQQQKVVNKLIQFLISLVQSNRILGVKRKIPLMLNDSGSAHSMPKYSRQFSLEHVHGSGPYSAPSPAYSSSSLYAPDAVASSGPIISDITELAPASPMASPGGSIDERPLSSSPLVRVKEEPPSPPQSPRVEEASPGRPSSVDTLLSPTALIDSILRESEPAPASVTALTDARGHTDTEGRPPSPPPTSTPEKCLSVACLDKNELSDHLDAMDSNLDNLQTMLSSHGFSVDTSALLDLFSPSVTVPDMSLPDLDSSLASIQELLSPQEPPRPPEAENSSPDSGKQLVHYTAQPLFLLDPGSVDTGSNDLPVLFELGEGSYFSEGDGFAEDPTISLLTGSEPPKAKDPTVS

Experiment [20] can be described thus: ATG_NF_kB_CIS: Attagene CIS-FACTORIAL HepG2 Assay for human Nuclear Factor Kappa B (NF-kB) (AID 2282991; active means hit-call score of the fitted dose curve at least 0.9, where 1 is the maximum; inactive means score below 0.9). The following applies: HepG2 Attagene cis-factorial NF-kB reporter mRNA; actives raise or lower the signal. The essentials: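 Fluorescence of labelled RT-PCR products separated by capillary electrophoresis gives reporter mRNA levels from transfected HepG2 cells exposed 24 h; values are fitted in both directions relative to DMSO.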

Sequence of Hepatocyte nuclear factor 4-alpha (Homo sapiens) (P41235 whole entry, looked up): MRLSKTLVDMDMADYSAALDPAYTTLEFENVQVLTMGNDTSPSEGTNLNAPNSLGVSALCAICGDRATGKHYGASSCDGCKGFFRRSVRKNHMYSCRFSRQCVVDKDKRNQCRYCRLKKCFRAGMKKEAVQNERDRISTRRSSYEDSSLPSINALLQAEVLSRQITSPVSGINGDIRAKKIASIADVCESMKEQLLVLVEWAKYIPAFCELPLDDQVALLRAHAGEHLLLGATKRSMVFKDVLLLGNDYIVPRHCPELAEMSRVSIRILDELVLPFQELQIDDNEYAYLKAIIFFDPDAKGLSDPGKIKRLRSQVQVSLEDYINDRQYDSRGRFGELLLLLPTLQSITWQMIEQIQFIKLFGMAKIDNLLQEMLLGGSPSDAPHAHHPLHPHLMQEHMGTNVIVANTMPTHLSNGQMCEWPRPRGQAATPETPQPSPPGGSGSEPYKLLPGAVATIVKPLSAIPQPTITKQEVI
Sequence of human Peroxisome Proliferator-activated Receptor alpha (PPARa), PPARA (gene 5465) (Q07869 whole entry, looked up, the tested form may be a part): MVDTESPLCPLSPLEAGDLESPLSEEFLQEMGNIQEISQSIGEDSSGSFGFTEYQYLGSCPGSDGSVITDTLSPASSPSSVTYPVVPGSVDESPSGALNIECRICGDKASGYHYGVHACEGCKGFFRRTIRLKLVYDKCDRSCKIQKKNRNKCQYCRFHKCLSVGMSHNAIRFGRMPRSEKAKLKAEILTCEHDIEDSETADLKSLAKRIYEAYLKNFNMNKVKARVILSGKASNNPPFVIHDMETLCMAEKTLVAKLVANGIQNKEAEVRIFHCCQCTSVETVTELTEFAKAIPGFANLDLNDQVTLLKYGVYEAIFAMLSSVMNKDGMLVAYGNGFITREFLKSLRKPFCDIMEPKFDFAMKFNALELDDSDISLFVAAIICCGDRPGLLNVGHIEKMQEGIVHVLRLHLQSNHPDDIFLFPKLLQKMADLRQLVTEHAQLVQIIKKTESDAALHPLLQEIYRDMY
Sequence of Signal transducer and activator of transcription 3 (Homo sapiens) (P40763 whole entry, looked up): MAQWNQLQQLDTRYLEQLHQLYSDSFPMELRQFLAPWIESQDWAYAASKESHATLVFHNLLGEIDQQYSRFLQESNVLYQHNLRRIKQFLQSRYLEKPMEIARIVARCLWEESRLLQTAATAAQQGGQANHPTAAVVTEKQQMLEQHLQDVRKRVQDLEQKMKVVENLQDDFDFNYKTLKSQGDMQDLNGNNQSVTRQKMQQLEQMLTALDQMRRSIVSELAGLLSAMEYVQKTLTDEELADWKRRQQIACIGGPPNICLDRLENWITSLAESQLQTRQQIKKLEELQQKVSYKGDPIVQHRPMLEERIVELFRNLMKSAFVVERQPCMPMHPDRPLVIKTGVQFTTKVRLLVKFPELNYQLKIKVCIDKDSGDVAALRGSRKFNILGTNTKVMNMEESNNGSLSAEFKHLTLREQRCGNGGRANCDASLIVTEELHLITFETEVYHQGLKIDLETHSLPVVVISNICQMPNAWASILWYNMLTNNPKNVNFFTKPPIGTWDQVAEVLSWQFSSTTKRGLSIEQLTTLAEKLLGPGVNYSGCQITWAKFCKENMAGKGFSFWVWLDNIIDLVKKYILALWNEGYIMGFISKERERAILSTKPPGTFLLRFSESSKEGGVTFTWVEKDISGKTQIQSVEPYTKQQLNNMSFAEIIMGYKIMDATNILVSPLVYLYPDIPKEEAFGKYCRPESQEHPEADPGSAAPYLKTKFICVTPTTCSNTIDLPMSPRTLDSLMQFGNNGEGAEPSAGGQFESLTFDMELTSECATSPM
Sequence of human Retinoid X Receptor beta (RXRb), RXRB (gene 6257) (P28702 whole entry, looked up, the tested form may be a part): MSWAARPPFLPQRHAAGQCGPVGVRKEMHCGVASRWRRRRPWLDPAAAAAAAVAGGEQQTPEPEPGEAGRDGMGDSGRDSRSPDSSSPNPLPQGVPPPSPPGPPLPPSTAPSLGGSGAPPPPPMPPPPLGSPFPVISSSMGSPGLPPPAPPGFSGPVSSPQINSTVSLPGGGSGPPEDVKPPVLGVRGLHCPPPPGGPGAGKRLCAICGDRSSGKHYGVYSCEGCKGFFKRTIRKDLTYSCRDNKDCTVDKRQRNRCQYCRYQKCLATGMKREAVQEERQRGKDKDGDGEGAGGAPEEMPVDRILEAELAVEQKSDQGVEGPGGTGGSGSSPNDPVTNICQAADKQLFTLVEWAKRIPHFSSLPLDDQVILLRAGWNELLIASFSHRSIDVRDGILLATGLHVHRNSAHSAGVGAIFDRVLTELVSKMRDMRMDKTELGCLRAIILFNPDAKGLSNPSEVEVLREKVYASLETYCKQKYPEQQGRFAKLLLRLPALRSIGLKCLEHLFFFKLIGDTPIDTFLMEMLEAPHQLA

One may read the AC50 as the concentration at which the activity in the assay is half-maximal. On to `CC(C)n1c(/C=C/[C@@H](O)C[C@@H](O)CC(=O)O)c(-c2ccc(F)cc2)c2ccccc21`, for which the call in experiment [1], in [2], in [4], in experiment [5], in [6] and in [7] was inactive. The molecule was classed as inactive in experiment [8], in experiment [9], in experiment [10], in [11], in experiment [12] and in experiment [13]. Besides, the outcome in experiment [14] was inactive. Also, in experiment [3], the AC50 was 0.284 µM (active).

For the molecule `Cc1cc(C)c(S(=O)(=O)O)cc1N=Nc1cc(S(=O)(=O)O)c2ccccc2c1O`, the molecule was called inactive in [1], in [15], in experiment [16], in experiment [3], in experiment [17] and in [5]. For the same molecule, the molecule was classed as inactive in [6], in experiment [7], in [8], in experiment [9], in experiment [10] and in experiment [11]. Moreover, the outcome in [13] and in [14] was inactive. The AC50 in [18] is 72.2 µM (active).

In the case of `CCOC(=O)CC(=O)OCC`, the call in experiment [1], in experiment [2], in [15], in experiment [3], in experiment [4] and in experiment [17] was inactive. In addition, the result in experiment [18], in [7], in experiment [9], in [10], in [11] and in experiment [12] was inactive. Besides, the call in experiment [13] and in experiment [14] was inactive.

Take `COC(=O)c1ccccc1`: the molecule was classed as inactive in [1], in experiment [15], in experiment [19], in experiment [3], in [17] and in experiment [5]. Moreover, the molecule was called inactive in experiment [20], in experiment [18], in [6], in [9], in [10] and in experiment [11]. Further, the outcome in experiment [12], in experiment [13] and in [14] was inactive.

In the case of `Cc1cccnc1`, the AC50 in experiment [19] is 100 µM (active). The outcome in [16], in [3], in [20], in experiment [18] and in [6] was inactive.
